AmpC inh no detg: qHTS Inhibitors of AmpC Beta-Lactamase (assay without detergent). Potency, µM (doses to about 57.1 µM), inactives show top-dose activity change, negative = inhibition, actives largely listed as inhibitors. P00811. 330,000 tested, 0.52% active. AmpC nitrocefin hydrolysis, absorbance 480 nm, 0.0001% Triton;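 further: plate controls were no compound for no effect and no enzyme for full effect; nearly all actives have a fitted effect of over 20% in size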
Target sequence (P00811 whole entry, looked up): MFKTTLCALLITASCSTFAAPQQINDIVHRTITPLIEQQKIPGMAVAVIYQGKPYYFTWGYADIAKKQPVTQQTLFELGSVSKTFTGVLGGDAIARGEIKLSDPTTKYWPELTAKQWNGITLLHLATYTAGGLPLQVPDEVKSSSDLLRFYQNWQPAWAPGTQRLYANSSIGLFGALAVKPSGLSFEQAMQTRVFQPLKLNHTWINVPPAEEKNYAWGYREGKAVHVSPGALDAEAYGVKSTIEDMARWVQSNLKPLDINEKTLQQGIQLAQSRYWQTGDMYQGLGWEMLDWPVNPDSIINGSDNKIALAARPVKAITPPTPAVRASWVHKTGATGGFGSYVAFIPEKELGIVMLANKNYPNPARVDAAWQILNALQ
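20 mM phosphate pH 7.0 + 0.01% (detergent screen) or 0.0001% Triton X-100; 5.3 nM AmpC reagent; cpd preinc 15 min RT; nitrocefin (800 uM stock) to start; A480 q20 s × 4 min; Activity was normalised to no-enzyme and no-compound control wells.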
HCV inh: qHTS Assay for Inhibitors of Hepatitis C Virus (HCV); Huh7.5.1 HCVcc-Cre infection, luciferase reporter, 44 h; 340,000 tested, 3.4% active; Potency, µM (titrated, usually from 41.8 µM), inactives show at the highest dose activity change, negative = inhibition, hits mostly inhibitors
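Cells seeded at 1,000/well and cultured 4 h, then compounds added followed by HCVcc-Cre virus (~0.5 moi). After 44 h further culture, luciferase substrate was added, plates held 15 min at room temperature, and luminescence read for 15 sec.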
AMA1 RON2 block: qHTS for Inhibitors of AMA1-RON; Towards Development of Antimalarial Drug Lead: Primary Screen; Plasmodium falciparum AMA1 (3D7) - RON2 peptide interaction; 360,000 tested, 0.2% active; AlphaScreen AMA1-biotinylated RON2 peptide binding; AID 720542, 2013; Potency, µM (titrated, usually from 58.2 µM), without a hit: at the top dose activity change, negative = inhibition, actives largely listed as inhibitors;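 further: 0% = vehicle wells and -100% = peptide control; nearly all actives have a fitted effect of over 45% in size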
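AMA1 (3D7) with his tag at 25 nM final met compounds first, then biotinylated RON2 peptide at 25 nM; detection used donor plus acceptor beads, 10 µg/mL apiece, read by AlphaScreen after 30 min at room temperature.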
Pf growth 96h: Primary qHTS for delayed death inhibitors of the malarial parasite plastid, 96 hour incubation | P. falciparum luciferase reporter growth, 96 h | Potency, µM (titrated, usually from 28.7 µM), for the others: at the top dose activity change, negative = inhibition, actives largely listed as inhibitors | 320,000 tested, 6.9% active
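Infected RBCs, 2% Hct / 0.05% parasitemia final; luciferase-reporter P. falciparum; cpd 96 h, 37 C, 5% CO2; luciferase detection reagent; luminescence.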
Pf growth 48h: Primary qHTS for delayed death inhibitors of the malarial parasite plastid, 48 hour incubation. P. falciparum luciferase growth in erythrocytes, 48 h. Potency, µM (titrated, usually from 28.7 µM), inactives show top-dose activity change, negative = inhibition, hits mostly inhibitors. 310,000 tested, 5.9% active. AID 504832, 2011
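Luciferase-expressing P. falciparum in infected erythrocytes (2% hematocrit, 0.1% parasitemia final) in RPMI 1640/0.5% Albumax were exposed to compound for 48 hours at 37 C, 5% CO2; growth read as luminescence.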
AmpC inh detg: qHTS Inhibitors of AmpC Beta-Lactamase (assay with detergent). P00811. AmpC hydrolysis of nitrocefin, absorbance 480 nm, 0.01% Triton. Potency, µM (top dose mostly 114 µM), for the others: at the top dose activity change, negative = inhibition, hits mostly inhibitors. 370,000 tested, 0.041% active. AID 485294, 2010;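 further: 0% = no-compound wells and -100% = no-enzyme wells; nearly all actives have a fitted effect of over 25% in size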
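20 mM phosphate pH 7.0 + 0.01% (detergent screen) or 0.0001% Triton X-100; 5.3 nM AmpC reagent; cpd preinc 15 min RT; nitrocefin (800 uM stock) to start; A480 q20 s × 4 min; Activity was normalised to no-enzyme and no-compound control wells.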
Numbers without * were called inactive; ? = inconclusive; / = no result shown; [ ] = remark or other dose. The list is not random: actives were taken first. Their share in the collection is about 11%. The call rests on the fitted dose curve; in most records, active means well fitted curve in the direction sought with a large enough effect; inconclusive means small, poorly fitted or top-dose-only effect, or another doubt; inactive means no such curve, though single readings can be large; an effect the other way counts as inactive or inconclusive. Unless noted, on the % scale 0 is the no-effect control and ±100 the full control effect; potency means the concentration at half of the fitted maximal effect.

SMILES | AmpC inh no detg | HCV inh | AMA1 RON2 block | Pf growth 96h | Pf growth 48h | AmpC inh detg
c1ccc(C2[C@H]3CN(CC4CCCCC4)[C@H](c4ccccc4)C34CC2(c2cccnc2)C4)cc1 (some centres undefined) | 7% | 1% | -1% | ? | 4.1µM* | -4%
COc1ccc(NC(=S)NCc2ccc3c(c2)OCO3)cc1 | -23% | -2% | 0% | 1.7µM* | 2% | 4%
C[C@]12C(=O)N(c3ccc(F)cc3)C(=O)N1[C@@H]1c3ccccc3OC[C@@H]1[C@H]2c1ccccc1 | -38% | -18% | 0% | ? | -14% | -8%
CC(=O)Nc1ccc(S(=O)(=O)NCC(=O)NCCc2ccc(S(N)(=O)=O)cc2)cc1 | -20% | 13% | -9% | 0.83µM* | -10% | -7%
O=C(NCc1nc2ccccc2[nH]1)c1c(F)cccc1F | / | / | / | / | / | -3%
CCN(CC)C(=O)c1oc2ccc(S(=O)(=O)N3CCCCCC3)cc2c1C | 94% | 25µM* | 14% | / | ? | -6%
COc1ccccc1C(=O)Nc1c(C(=O)N(C)c2ccccc2)sc2nc(C)cc(C)c12 | / | / | / | / | / | 0%
CCSc1nc(C2CC2)cc(-c2cccs2)c1C#N | -22% | 7.9µM* | 64% | 2% | / | ?
Cc1ccc(C(=O)Nc2cccc(NC(=O)c3ccc(C)c([N+](=O)[O-])c3)n2)cc1[N+](=O)[O-] | -44% | ? | 5% | ? | 1.7µM* | -2%
O=C(Nc1cccc([N+](=O)[O-])c1)c1ccc(CN2CCOCC2)cc1 | -8% | ? | 18% | 12µM* | 145% | 5%
COc1cccc(C(=O)Nc2ccc(S(=O)(=O)N3CCCCC3)cc2)c1OC | -2% | ? | -9% | 5.2µM* | 12µM* | 5%
CCOc1cc(/C=C2\C(=O)N(CCc3ccc(OC)c(OC)c3)C(C)=C2C(=O)OC)ccc1O | 38% | -1% | -16% | ? | 12µM* | ?
CCOc1ccc(S(=O)(=O)N(C)C2CCCCC2)cc1 | -2% | -2% | 17% | 1.7µM* | 28% | 2%
Cc1ccc(Cn2c(C)c(CNC3CCCCC3)c(C(=O)O)c2C)cc1 | / | / | / | / | / | 19%
O=C(NCc1ccco1)c1ccc2c(c1)N(Cc1ccc(F)cc1)C(=O)c1ccccc1S2(=O)=O | / | / | / | / | / | 0%
Cc1cc(C)cc(NC(=O)C2CCN(c3cnccn3)CC2)c1 | -7% | -17% | -1% | -1% | -19% | -6%
Cc1cn(C)c(CC(=O)Nc2cccc(Cl)c2C)c1C(=O)O | / | / | / | / | / | 8%
O=C(/C=C/c1ccc(Br)cc1)c1ccc(NC2=NCCCS2)cc1 | 14µM* | ? | -28% | ? | ? | 1%
Cc1cc(Nc2cc(F)ccc2C)nc(-n2nc(C)cc2C)n1 | / | / | / | / | / | -6%
COc1ccc(-n2c(SCC(=O)NCc3ccc(C)cc3)nc3n[nH]c(C)c3c2=N)cc1 | / | / | / | / | / | 2%
C=CCOC(=O)C1=C[C@@H](c2cn(C(C)=O)c3ccccc23)C[C@@H](OCc2ccc(CO)cc2)O1 | / | -8% | -16% | / | / | /
O=C(CCc1nnc(CCCCc2ccccc2)o1)NC1CCCC1 | 63% | ? | 2% | 14% | -16% | 5%
CCCOc1ccc(N2C(=O)CC(SC(=N)N3N=C(c4ccccc4)CC3c3ccccc3)C2=O)cc1 (centres undefined) | -26% | ? | -7% | -22% | 2.3µM* | -10%
Cc1oc(-c2ccccc2Cl)nc1CSc1nc2ncccc2[nH]1 | / | / | / | / | / | 9%
COc1ccc(N2CCN(C(=O)CCCn3nnnc3CN3CCOCC3)C(C)C2)cc1 (centres undefined) | 2% | 10% | -6% | 12µM* | -9% | 0%
SMILES | AmpC inh no detg | HCV inh | AMA1 RON2 block | Pf growth 96h | Pf growth 48h | AmpC inh detg
O=C(c1cnn2ccccc12)N1CCN(C2CCCCC2)CC1 | -15% | -3% | -4% | -50% | / | -8%
CCOc1ccc(N(CC(=O)N2CCN(c3ccccc3OC)CC2)S(=O)(=O)c2ccc(F)cc2)cc1 | 166% | -3% | -5% | 0.93µM* | ? | 0%
N=C1/C(=C\c2ccc(-c3cc(Cl)cc(Cl)c3)o2)C(=O)N=C2SC=C(c3ccccc3)N12 | -25% | -5% | 16% | 38% | 13% | 4%
C=CCNC(=O)C1CC1(c1cccc(C)c1)c1cccc(C)c1 (centres undefined) | / | 22% | 0% | / | / | /
COc1ccc2sc(-c3ccccc3OC)c(-c3ccc4c(c3)OCCO4)c2c1 | -24% | ? | -9% | 2.6µM* | 10µM* | 3%
Cc1nn(CC(N)=O)c(=O)c2ccccc12 | -12% | 3% | 2% | 2.1µM* | ? | -13%
CCOC(=O)C1CCN(c2nc(C)cc(C)c2C#N)CC1 | 25% | -3% | 11% | 1% | 16% | -4%
CCCn1nnc(NC(=O)/C=C/c2cc(Br)ccc2OC)n1 | -20% | ? | 3% | 2% | 10% | -3%
CCC(=O)Oc1c(Sc2ccc(Cl)cc2)c(C)nn1C(C)(C)C | / | / | / | / | / | -1%
CCOC(=O)c1c(N2C(=O)CC(Sc3ccccc3C(=O)O)C2=O)sc(C)c1C (centres undefined) | -34% | 3% | -3% | 53% | 2.3µM* | -1%
CCCc1nc2c(=O)n(C)c(=O)[nH]c2n1CCC | -1% | 20% | 3% | 10µM* | / | 4%
Cc1c(Cl)ccc2c(C(O)CBr)cc(-c3ccccc3)nc12 (centres undefined) | / | 10µM* | 20% | / | / | /
COC(=O)C1=C(c2ccccc2)C[C@@H]2CC[C@H]1N2C(=O)NCc1ccccc1 | / | -22% | 8% | / | / | /
CCC(C)NC(=O)c1ccc2c(c1)N=C(C)c1cc(C)ccc1S2 (centres undefined) | / | / | / | / | / | -4%
